# DT40 TDP1 CPT: growth inhibition of DT40 Tdp1-/-;hTDP1 cells with camptothecin (screen for TDP1 inhibitors). chicken DT40 Tdp1-/-;hTDP1 cells + 20 nM CPT, ATP luminescence, 48 h. Potency, µM (series often up to 46.2 µM), for the others: at the highest dose activity change, negative = growth inhibition, actives largely listed as inhibitors. actives 12% (n = 420,000); note: nearly all actives have a fitted effect of over 55% in size
#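 Cell growth measured by CellTiter-Glo luminescence after a minimum 48 h, 37 C compound exposure with 20 nM CPT in Tdp1-knockout DT40 cells stably expressing hTDP1, seeded 400/well; qHTS titration format.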
# HT1080NT lethal: kills 2HG-producing HT-1080-NT fibrosarcoma cells. actives 1.6% (n = 360,000). HT-1080-NT fibrosarcoma viability, CellTiter-Glo ATP luminescence, 48 h. Potency, µM (highest dose often 46.1 µM), for the others: at the highest dose activity, negative = less viability, most hits filed as cytotoxic;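 note: NT is the 2HG producing partner of a matched IDH1 knockdown line; 0% = DMSO-treated cells and -100% = media-only wells without cells; nearly all actives have a fitted effect of over 55% in size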
#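 Toxicity toward the 2HG-producing NT line was scored as %Activity, normalised to DMSO and no-cell wells, from CellTiter-Glo luminescence after 48 hours' treatment.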
# KB-3-1 cytotox: KB-3-1 parental cell cytotoxicity; Potency, µM (highest dose often 46.1 µM), most hits filed as cytotoxic; KB-3-1 viability, CellTiter-Glo ATP luminescence, 72 h; actives 1.4% (n = 400,000); note: nearly all actives have a fitted effect of over 60% in size
#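 Cytotoxicity in the drug-sensitive parental line KB-3-1 was scored as loss of CellTiter-Glo luminescence following 72 h incubation with compound. Values come from curve fitting of normalized concentration-response data.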
# KB-V1 MDR tox: kills drug-selected multidrug resistant KB-V1 cells | KB-V1 MDR cells viability, CellTiter-Glo, 72 h | Potency, µM (titrated, usually from 46.1 µM), hits mostly cytotoxic | actives 3.4% (n = 400,000); note: nearly all actives have a fitted effect of over 60% in size
#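 Cytotoxicity toward P-gp-expressing KB-V1 cells was determined as loss of CellTiter-Glo luminescence after 72 h at 37 degrees C. Compounds were tested in quantitative HTS format across a concentration range, with curves fitted to normalized data.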
# TDP1 cell noCPT: qHTS for Inhibitors of human tyrosyl-DNA phosphodiesterase 1 (TDP1): qHTS in cells in absence of CPT; Potency, µM (highest dose often 46.2 µM), inactives show top-dose activity change, negative = growth inhibition, usual class: inhibitors; actives 15% (n = 420,000); AID 686978, 2013; DT40 Tdp1-/- hTDP1 cells, no CPT, ATP luminescence, 48 h; note: nearly all actives have a fitted effect of over 55% in size
#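 Compound effects on proliferation are scored in DT40 Tdp1-/-;hTDP1 cells in the absence of CPT. ATP levels (CellTiter-Glo luminescence) are recorded after a ≥48 hr, 37 °C incubation.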
# HT1080 IDH1KD tx: kills HT-1080 cells with IDH1 knockdown; actives 2% (n = 360,000); HT-1080 IDH1 knockdown viability, ATP luminescence, 48 h; Potency, µM (highest dose often 46.1 µM), for inactives: at the highest dose activity, negative = toxicity, actives largely listed as cytotoxic;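 note: 0% = DMSO wells and -100% = cell-free medium wells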
#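 HT-1080-IDH1KD cells (IDH1 knocked down), 750/well in RPMI with 5% FBS, treated with compound 48 h at 37 degrees C. Viability by CellTiter-Glo luminescence, normalised to DMSO and no-cell wells; concentration-response curves classed.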
# Active calls of the source: *; i = inactive; ? = inconclusive; . = no result shown; [ ] = remark or other dose. Most compounds without a hit are left out; they make up all but 19% or so of the library. Calls come from the whole dose curve; as a rule, active = well fitted curve in the direction sought with a large enough effect; inconclusive = small, poorly fitted or top-dose-only effect, or another doubt; inactive = no such curve, though single readings can be large; an effect the other way counts as inactive or inconclusive. Unless noted, % is set by controls: 0 for no effect and ±100 for the full control effect; potency is the fitted concentration of half-maximal effect.
SMILES,DT40 TDP1 CPT,HT1080NT lethal,KB-3-1 cytotox,KB-V1 MDR tox,TDP1 cell noCPT,HT1080 IDH1KD tx
O=C(c1ccc(Cl)c(S(=O)(=O)N2CCc3ccccc32)c1)N1CCN(c2ccccc2O)CC1,?,-21%,i,18µM*,23µM*,?
NC(=O)C1CCN(C(=O)c2ccc(NS(=O)(=O)c3ccc(F)c(F)c3)cc2)CC1,-3%,-5%,i,i,8%,4%
Cn1nc(-c2ccc(Cl)cc2)c2cc(C(=O)NCCCN3CCOCC3)sc21,16µM*,2%,i,i,18µM*,-10%
Cc1ccc(-c2nc(C3CCN(S(=O)(=O)c4ccc(C(C)(C)C)cc4)CC3)no2)cc1,?,3%,i,i,?,8%
COc1ccc2c(c1)C(=O)N1[C@H]3c4cc(Cl)ccc4OC[C@@H]3[C@H](c3ccccc3)[C@]1(C)C(=O)N2,?,6.5µM*,?,?,?,15µM*
O=C(O)c1cc(=O)c2c(Cl)cc(Cl)cc2[nH]1,3%,17%,i,i,7%,8%
Cc1ccccc1OCc1nnc(SCCN2CCCC2)n1-c1ccccc1,23µM*,?,i,?,21µM*,?
COc1ccc(-c2cc(C(F)(F)F)n3nc(C(=O)OC(C)C)cc3n2)cc1,23µM*,.,i,i,16µM*,.
Cc1cc2nc(N3C(=O)CNC3=S)sc2cc1C,?,-22%,?,16µM*,5.8µM*,-16%
O[C@@H]1CN(CC2CCCCC2)[C@@H](c2ccc(Cl)cc2)C[C@H]1n1cc(-c2ccc(F)cc2)nn1,?,3%,i,i,?,3%
CCn1c(SCC(=O)N(C)C)nc2cc(S(=O)(=O)N3CCOCC3)ccc21,-10%,2%,i,i,-8%,9%
C/C(=N\O)c1ncc(C(F)(F)F)cc1Cl,4%,-2%,i,i,-4%,5%
CCOc1cc(-c2nc(-c3ccc(-c4ccccc4)nc3OCC)no2)cc(OCC)c1OCC,?,.,i,i,?,.
O=C1NC[C@H](Cc2ccccc2)N(C[C@@H]2CCCN2C[C@H](Cc2ccc(O)cc2)N2C[C@H](Cc3ccccc3)N(CCc3ccccc3)C(=O)C2=O)C1=O,?,?,?,i,-30%,?
CC1(C)CC(=O)C(C2(O)C(=O)N(Cc3ccccc3)c3ccccc32)CO1 (stereo unspecified),4.6µM*,-8%,i,i,5.2µM*,-3%
O=c1cc(C(F)(F)F)[nH]c2ccccc12,?,?,i,i,21µM*,-26%
NC(=S)N/N=C/C=C/c1ccccc1,5.8µM*,11%,i,i,5.8µM*,24%
CC1(C)OC(=O)C=C[C@@]2(C)C1C[C@@H](O)[C@]1(C)C2CC[C@@]2(C)C(c3ccoc3)OC(=O)[C@H]3O[C@]321 (stereo partly specified),-22%[9.04 µM],.,.,.,?,.
CC(NC(=O)/C(C#N)=C/c1ccco1)c1ccccc1 (stereo unspecified),5%,17%,i,i,-22%,6%
COc1ccc(OC)c(CCNC(=O)c2cccc(NC(=O)C3=C(C)OCCS3)c2)c1,?,?,i,i,?,?
CC1(C)CC2CN(C(=O)Cc3ccccc3)C(C)(C2)C1 (stereo unspecified),?,2%,i,i,16µM*,-1%
O=C(OCc1ccccc1)N1CCC2CC1c1ccc(N3CCN(Cc4ccc5c(c4)OCO5)CC3)cc12 (stereo unspecified),?,?,i,i,?,?
CCc1nc2c(OCC(=O)C(C)(C)C)cccn2c1N(C=O)Cc1ccc(OC)cc1,-15%,9%,i,i,?,8%
O=C1/C(=C/c2ccc(O)c([N+](=O)[O-])c2)SC(=S)N1Cc1ccccc1,?,23µM*,?,?,18µM*,-19%
O=S(=O)(Nc1ccc(S(=O)(=O)Nc2ccccc2)cc1)c1ccccc1,?,13%,i,i,-21%,4%
SMILES,DT40 TDP1 CPT,HT1080NT lethal,KB-3-1 cytotox,KB-V1 MDR tox,TDP1 cell noCPT,HT1080 IDH1KD tx
CC(=O)c1cccc(-c2ccc3c(c2)C(C)(Cc2ccccc2F)C(=O)N3)c1 (stereo unspecified),26µM*,-7%,i,i,18µM*,?
CC(C)[C@H](NC(=O)OCc1ccccc1)C(=O)OCC(=O)N1C(C)CCCC1C (stereo partly specified),-3%,-2%,?,i,-30%,0%
Cc1c(C(=O)NC(=S)Nc2ccccc2N2CCCC2)cccc1[N+](=O)[O-],?,-2%,i,13µM*,?,-5%
CCCC(NC(=O)CCl)c1ccccc1 (stereo unspecified),13µM*,?,i,i,29µM*,?
COc1ccccc1-c1cncnc1NCc1cccs1,-2%,.,.,.,-24%,.
Cc1cc(C(=O)COC(=O)C2=COCCO2)c(C)n1-c1ccc2c(c1)OCO2,?,-9%,i,i,?,-11%
O=C(N/N=C\c1cc(Br)ccc1O)c1ccc(S(=O)(=O)N2CCCCC2)cc1,4.1µM*,?,i,i,2.9µM*,2.1µM*
N#CCSc1nnc(COc2cccc3ccccc23)n1-c1ccccc1,16µM*,?,16µM*,16µM*,21µM*,?
Cc1ccccc1C(=O)Nc1ccc2nc(Nc3cccc(C(F)(F)F)c3)cc(C)c2c1,21µM*,.,?,i,18µM*,.
CC(C)Cn1c(CNC(=O)c2ccccc2)nc2ccccc21,-29%,-3%,i,?,?,1%
CC(C)(C)c1cc(CNC2CS(=O)(=O)C[C@@H]2O)cc(C(C)(C)C)c1O (stereo partly specified),15µM*,-2%,i,i,16µM*,2%
COc1ccc(C(CNC(=O)c2cccc(NC(=O)c3cccs3)c2)N2CCCC2)cc1 (stereo unspecified),?,-5%,i,21µM*,?,-9%
CC[C@]12CCCN3CCc4c(n(c5ccccc45)C(=O)C1)[C@@H]32,6%,?,?,4.1µM*,6.5µM*,14%

# High-throughput results (PubChem)
